# Laboratory results from PubChem BioAssay (NCATS).
# Several values for one entry are separate records, joined by “and”; a condition that tells them apart may be missing. Equal values may be shown once. Inconclusive results are not listed. The source holds several records for some structures; these can differ, active in one and inactive in another. Activity calls are given as the source filed them. Unless noted, calls follow the shape of the dose curve; as a rule, active = well fitted curve in the direction sought with a large enough effect; inconclusive = small, poorly fitted or top-dose-only effect, or another doubt; inactive = no such curve, though single readings can be large; an effect the other way counts as inactive or inconclusive.
# How the values were obtained:
# [1] = qHTS assay for small molecule agonists of the antioxidant response element (ARE) signaling pathway (AID 651741; active = well fitted activation curve with a large enough effect in the signal ratio; the % refers to the signal ratio; also: potency is read from the fitted curve at half-maximal effect; as to activation: % of control where 0% means no effect)
# How it was run: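 HepG2 ARE-bla reporter cells, 2,000/well; 5 h settle at 37 C/5% CO2; compound pin transfer (23 nL, DMSO); 16 h at 37 C; LiveBLAzer B/G FRET substrate, 2 h RT; fluorescence intensity read.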
# [2] = qHTS assay for small molecule activators of the p53 signaling pathway (AID 651743; active = well fitted activation curve with a large enough effect in the signal ratio, not every such curve was filed as active; the % refers to the signal ratio; also: % of control where 0% means no effect); details: HCT-116 p53RE-bla, beta-lactamase FRET ratio, 16 h; stronger effect = higher value
# How it was run: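 Reporter: beta-lactamase driven by p53 response elements, stably integrated in HCT-116 cells. Cells seeded at 4,000/well, 5 h preincubation, compound (DMSO) 16 h at 37 C; B/G FRET substrate 2 h RT; fluorescence intensity read.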
# [3] = qHTS assay for small molecule activators of the nuclear factor-kappa B (NF-kB) signaling pathway (AID 651749; active = well fitted activation curve with a large enough effect in the signal ratio; the % refers to the signal ratio; also: % of control where 0% means no effect); details: NF-kB-bla ME-180 cells, beta-lactamase FRET ratio, 16 h; stronger effect = higher value
# How it was run: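 NF-kB-bla ME-180 cells, 2,000/well; 23 nL compound or DMSO pinned; 16 hr, 37C/5% CO2; beta-lactamase FRET read-out.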
# [4] = qHTS assay for small molecule disruptors of the mitochondrial membrane potential - 1 hr assay (AID 651754; calls by dose curve; also: potency is read from the fitted curve at half-maximal effect; nearly all actives have a fitted effect of over 35% in size)
# From the text: National Center for Advancing Translational Sciences [NCATS]
# NIH Chemical Genomics Center [NCGC]
# National Institutes of Environmental Health Sciences [NIEHS]
# National Toxicology Program [NTP]
# Mitochondrial membrane potential (MMP), one of the parameters for mitochondrial function, is generated by mitochondrial electron transport chain that creates an electrochemical gradient by a series of redox reactions. This gradient drives the synthesis of ATP, a crucial molecule for various cellular processes. Measuring MMP in living cells is commonly used to assess the effect of chemicals on mitochondrial function. […] The dye accumulates in the mitochondria of healthy cells as aggregates, with red fluorescence. The mitochondrial potential collapses and the dye can no longer accumulate in the mitochondria and remains in the cytoplasm in monomers, with green fluorescence.
# 2,000 HepG2 cells in 5 uL/well were dispensed into black, clear-bottom 1536-well plates using a Multidrop Combi (Thermo Scientific) dispenser. The assay plates were incubated overnight at 37C to allow cells to attach to the wells, followed by the transfer of 23 nL compound or DMSO vehicle by a pin tool (Kalypsys). The plates were incubated for 1 hr at 37C and 5% CO2, followed by the addition of 5 uL of 2X Mito-MPS dye (BD Biosciences) into each well using Flying Reagent Dispenser (Aurora Discovery) and then following 30 min incubation at 37C. Fluorescence intensity (490nm excitation and 535nm emission for monomers; and 540nm excitation and 590nm emissions for aggregates) was measured using an Envision plate reader.
# [5] = qHTS assay for small molecule disruptors of the mitochondrial membrane potential - 5 hr assay (AID 651755; calls by dose curve; also: nearly all actives have a fitted effect of over 40% in size; also: potency is read from the fitted curve at half-maximal effect)
# How it was run: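 Read-out: ratiometric Mito-MPS fluorescence, green monomer (ex 490/em 535) vs red mitochondrial aggregate (ex 540/em 590). HepG2 cells treated 5 hr at 37C before 30 min dye loading.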
# [6] = molecular target: Tumor necrosis factor (Homo sapiens) (UniProt P01375); assay: qHTS assay to identify small molecules that stimulate Tumor Necrosis Factor-alpha (TNF-alpha) secretion (AID 651757; active = well fitted curve in the direction sought with a large enough effect in the signal ratio; the % refers to the signal ratio; also: 0% is about no effect)
# How it was run: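 Using 3000 THP-1 cells per well, compounds and controls were applied for 17 hrs at 37 C. Detection followed with two labeled anti-TNF-alpha antibodies (cryptate donor, XL665 acceptor) for 3 hr at room temperature, measured by TR-FRET.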
# [7] = Cell Proliferation Assay against the TMD8 Cell Line (AID 651645); details: TMD8 DLBCL cell line proliferation/viability; at 46.1 µM (top of the series) unless noted;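 also: cells exposed to compound for 48 h before reading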
# How it was run: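 TMD8 cells, 500/well in RPMI with 5% FBS, dosed immediately and grown 48 h at 37 C, 5% CO2. CellTiter-Glo luminescence normalised to DMSO 100% and 9.2 uM bortezomib (final) 0%.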
# [8] = Cell Proliferation Assay against the HBL1 Cell Line (AID 651646); details: HBL1 DLBCL cells; at 46.1 µM (top of the series) unless noted;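 also: cells exposed to compound for 48 h before reading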
# How it was run: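 HBL1, 500 cells/well, RPMI no phenol red + 5% FBS; cpd pinned, 48 h 37C/5% CO2; CellTiter-Glo, 15 min RT, luminescence. % activity: DMSO = 100%, bortezomib 9.2 uM final = 0%.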
# [9] = Cell Proliferation Assay against the TMD8 Cell Line (Caspase readout at 16 hrs) (AID 651712); also: potency is read from the fitted curve at half-maximal effect
# How it was run: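 Caspase-Glo luminescence after 16 h compound exposure of TMD8 cells, 37 °C, 5% CO2. Medium: RPMI without phenol red, 5% FBS. Normalisation: DMSO = 0%, bortezomib 9.2 uM final = 100%.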
# [10] = Cell Proliferation Assay against the TMD8 Cell Line (Caspase readout at 8 hrs) (AID 651713); also: potency is read from the fitted curve at half-maximal effect
# How it was run: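 Luminescent caspase 3/7 assay; TMD8 cells, 8 h treatment at 37C, 5% CO2. Normalisation: DMSO 0%, 9.2 uM bortezomib 100%.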
# Chain of Tumor necrosis factor (Homo sapiens) (P01375 whole entry, looked up): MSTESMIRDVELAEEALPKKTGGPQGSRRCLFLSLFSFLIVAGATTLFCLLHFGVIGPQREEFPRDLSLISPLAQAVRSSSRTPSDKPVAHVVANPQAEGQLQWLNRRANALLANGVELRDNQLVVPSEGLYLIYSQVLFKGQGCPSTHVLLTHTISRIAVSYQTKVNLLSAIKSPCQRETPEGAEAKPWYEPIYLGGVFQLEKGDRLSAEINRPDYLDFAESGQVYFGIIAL
compound,measurement,setting,value
O=c1c(-c2ccc(O)cc2)coc2cc(O)ccc12,Potency,[1],27.3 µM (active) and 42.2 µM (active)
same,activation,[2],-1.55% (inactive) and 1.43% (inactive)
same,activation,[3],-0.613% (inactive) and -0.223% (inactive)
same,Potency,[4],18.8 µM (active)
same,Potency,[5],21.1 µM (active)
same,outcome,[6],inactive
O=C(O)CCC1CCC(c2cc(F)ccc2F)(S(=O)(=O)c2ccc(Cl)cc2)CC1 (configuration not stated),viability (% of control),[7],98.2%
same,"viability, percent of control",[8],95.2%
same,Potency,[9],inactive
same,Potency,[10],inactive
CN(C)CCC(c1ccccc1)c1ccccn1 (configuration not stated),Potency,[1],37.6 µM (active)
same,activation,[2],1.39% (inactive)
same,activation,[3],-0.458% (inactive)
same,outcome,[6],inactive
O=C(O)Cc1cccc2ccccc12,Potency,[1],inactive
same,activation,[2],-2.96% (inactive) and -4.77% (inactive)
same,activation,[3],-0.417% (inactive) and -0.959% (inactive)
same,outcome,[6],inactive
CC/C(=C(\c1ccccc1)c1ccc(OCCN(C)C)cc1)c1ccccc1,outcome,[6],inactive
O=C(O)c1cc(-c2ccccc2)nc2ccccc12,activation,[2],-1.06% (inactive)
same,activation,[3],-3.75% (inactive)
CC(=O)N[C@@H](CS)C(=O)O,Potency,[1],inactive
same,activation,[2],0.943% (inactive)
CCCCC1C(=O)N(c2ccccc2)N(c2ccccc2)C1=O,Potency,[1],inactive
same,activation,[3],-1.5% (inactive) and -1.29% (inactive)
same,outcome,[6],inactive
O=C1NC(=O)C(c2ccccc2)(c2ccccc2)N1,Potency,[1],34.4 µM (active) and inactive
same,outcome,[6],inactive
COc1cc2nc(-c3ccc(N4CCN(C)CC4)cc3)nc(NCCN3CCOCC3)c2cc1OC,viability (% of control),[7],1.8%
same,"viability, percent of control",[8],5.66%
same,Potency,[10],29.6 µM (active)
CS(=O)c1ccc(-c2nc(-c3ccc(F)cc3)c(-c3ccncc3)[nH]2)cc1 (configuration not stated),Potency,[9],inactive
same,Potency,[10],inactive
CC1=C(/C=C/C(C)=C/C=C/C(C)=C/C(=O)Nc2ccc(O)cc2)C(C)(C)CCC1,viability (% of control),[7],7.34%
same,"viability, percent of control",[8],0.102%
same,Potency,[4],15 µM (active)
same,Potency,[5],18.8 µM (active)
O=c1cc(N2CCOCC2)oc2c(-c3cccc4c3sc3ccccc34)cccc12,viability (% of control),[7],2.51%
same,"viability, percent of control",[8],2.43%
same,Potency,[10],20.9 µM (active)
O=C(O)c1cc(O)c2c(c1)C(=O)c1cccc(O)c1C2=O,activation,[3],1% (inactive)
same,Potency,[4],8.41 µM (active)
same,Potency,[5],5.31 µM (active)
O=c1c(O)c(-c2ccc(O)cc2)oc2cc(O)cc(O)c12,Potency,[1],21.7 µM (active)
same,activation,[2],2.31% (inactive) and 6.56% (inactive)
same,activation,[3],-2.22% (inactive) and -4.27% (inactive)
same,Potency,[4],5.31 µM (active)
same,Potency,[5],8.41 µM (active)
CC(=O)O[C@]1(C(C)=O)CC[C@H]2[C@@H]3C=C(Cl)C4=CC(=O)[C@@H]5C[C@@H]5[C@]4(C)[C@H]3CC[C@@]21C,Potency,[1],54.5 µM (active) and 42.2 µM (active)
same,activation,[3],-2.59% (inactive) and -0.559% (inactive)
same,outcome,[6],inactive
CC(=O)c1ccc(S(=O)(=O)NC(=O)NC2CCCCC2)cc1,Potency,[1],inactive
same,activation,[2],-2.83% (inactive) and -1.75% (inactive)
same,activation,[3],-0.811% (inactive) and -1.71% (inactive)
same,outcome,[6],inactive
O=c1[nH]cnc2c1ncn2[C@H]1CC[C@@H](CO)O1,Potency,[1],inactive
same,Potency,[5],inactive
same,outcome,[6],inactive
OC[C@H]1O[C@@H](n2cnc3c2NC=NC[C@@H]3O)C[C@H]1O,viability (% of control),[7],95.3%
same,"viability, percent of control",[8],105%
same,Potency,[9],inactive
same,Potency,[10],inactive
CC(C)(C(=O)NCC(F)(F)C(F)(F)F)C(=O)N[C@@H]1C(=O)Nc2ccccc2-c2ccccc21,viability (% of control),[7],61.9%
same,"viability, percent of control",[8],73.4%
same,Potency,[9],inactive
same,Potency,[10],inactive
O=c1cc(-c2ccccc2)oc2cc(O)cc(O)c12,Potency,[1],10.9 µM (active)
same,activation,[2],22.8% (inactive)
same,activation,[3],-2.47% (inactive)
CC(C)C(=O)Nc1ncc(-c2cc(C(F)F)nn2-c2c(Cl)cccc2Cl)s1,viability (% of control),[7],9.91%
same,"viability, percent of control",[8],14.4%
same,Potency,[9],16.6 µM (active)
same,Potency,[10],inactive
CCn1cc(C(=O)O)c(=O)c2ccc(C)nc21,Potency,[1],inactive
same,activation,[3],-0.653% (inactive) and -1.68% (inactive)
O=C(N[C@@H](c1ccccc1)[C@@H]1CCCCN1)c1cccc(C(F)(F)F)c1Cl,viability (% of control),[7],74.3%
same,"viability, percent of control",[8],28.1%
same,Potency,[10],inactive
COc1cc(N2CCC(N3CCN(C)CC3)CC2)ccc1Nc1ncc(Cl)c(Nc2ccccc2S(=O)(=O)C(C)C)n1,viability (% of control),[7],3.22%
same,"viability, percent of control",[8],3.91%
same,Potency,[10],23.5 µM (active)
O=C(O)c1ccc(-c2cc3cccnc3c(-c3ccc4nonc4c3)n2)cc1,viability (% of control),[7],111%
same,"viability, percent of control",[8],91.1%
same,Potency,[9],inactive
same,Potency,[10],inactive
O=c1cc(-c2ccc(O)cc2)oc2cc(O)cc(O)c12,Potency,[1],24.3 µM (active) and 33.5 µM (active)
same,Potency,[4],2.98 µM (active)
same,Potency,[5],5.96 µM (active)
O=C(Nc1cc(Cl)cc2c1[nH]c1cnccc12)c1cccnc1,viability (% of control),[7],1.73%
same,"viability, percent of control",[8],32.9%
same,Potency,[10],inactive
CC(C)OC(=O)C(C)(C)Oc1ccc(C(=O)c2ccc(Cl)cc2)cc1,activation,[3],-1.6% (inactive)
